Results on 15 molecules are retold here after PubChem BioAssay (NCATS).

Results filed as inconclusive are left out. Unmarked numbers belong to inactive results. Active and inactive are the calls of the source. Calls follow the shape of the dose curve; as a rule, active = well fitted inhibition curve with a large enough effect; inconclusive = small, poorly fitted or top-dose-only effect; inactive = flat fitted curve, though single readings scatter.
Potency is read from the fitted curve at half-maximal effect.

This assay deals with DFO2036. Description: qHTS profiling for inhibitors of Plasmodium falciparum proliferation (AID 504749). Also: nearly all actives have a fitted effect of over 60% in size.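 As to activity, negative = inhibition: 0% = DMSO vehicle and full inhibition = artemisinin control.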 The conditions noted are these: P. falciparum in erythrocytes, SYBR Green DNA, 72 h; series mostly up to 28.7 µM; activity, negative = inhibition: at the top concentration. An excerpt:
NIH National Institute of Allergy and Infectious Diseases [NIAID] NIH Chemical Genomics Center [NCGC] MLPCN Grant: None Assay Provider: Xinzhuan Su, NIAID NCGC Assay Overview: Plasmodium falciparum is a virulent malarial parasite that kills 1-2 million people worldwide each year. Transmitted by mosquitoes, the sporozoite form of the parasite enters the blood stream to infect hepatocytes, where they become merozoites that infect red blood cells (erythrocytes). Within erythrocytes, merozoites begin a […] cycle of growth and division, after which the parasite is released to infect new red blood cells. Gametocytes, which form within erythrocytes as well, circulate in the bloodstream and are ingested by the mosquito, thereby completing the life cycle. To profile malarial isolates for differential chemical responses and to identify inhibitors of malarial growth, an assay that measures P. falciparum growth and replication within erythrocytes was employed. This assay uses a DNA binding fluorescent dye (SYBR Green) to detect parasite DNA following cell lysis. Because mature erythrocytes lack DNA, only Plasmodium-derived DNA is detected.
NCGC Assay Protocol Summary: The SYBR Green viability assay was adapted from a method described previously (Plouffe et al., 2008). For screening 3 ul culture medium was dispensed into 1536 well black clear bottom plates (Aurora Biotechnologies) using a Multidrop Combi (Thermo Fisher Scientific Inc.), 23 nL compounds in DMSO were added by a pin tool (Kalypsys), and 5 ul of erythrocytes infected with P. falciparum (0.3% parasitemia, 2.5% hematocrit final concentration) were added. The plates were incubated at 37 C in a humidified incubator in 5% CO2 for 72 h, and 2 ul lysis buffer (20 mM Tris HCl, 10 mM EDTA, 0.16% saponin, 1.6% triton X, 10X SYBR Green I supplied as 10,000X […] by Invitrogen) was added to each well. The plates were mixed for 25 sec with gentle shaking and incubated overnight at room temperature in the dark. The following morning, fluorescence intensity at 485(14) nm excitation and 535(25) nm emission wavelengths was measured on an EnVision (Perkin Elmer) plate reader. Plate reads were normalized relative to the control inhibitor (0.29 uM artemisinin) and vehicle (DMSO) wells present on each plate and then corrected by an algorithm using vehicle-only control plates at the beginning and end of the compound plate stack.
Take `COC(=O)C1=C(C)NC(C)=C(C(=O)OCCN2CCN(C(c3ccccc3)c3ccccc3)CC2)C1c1cccc([N+](=O)[O-])c1` (stereo not given): the Potency was 1780 nM (active).

For the molecule `Nc1ccn([C@@H]2CS[C@H](CO)O2)c(=O)n1`, the Potency result was “inactive”.

As to `COc1c(N2C[C@@H]3CCCN[C@H]3C2)c(F)cc2c(=O)c(C(=O)O)cn(C3CC3)c12`, the “activity, negative = inhibition” value is -29.5%.

As to `O=C(O)CO.[NH2-].[NH2-].[Pt+2]`, the “activity, negative = inhibition” value is 13.8%.

In the case of `COC(=O)C[C@](O)(CCCC(C)(C)O)C(=O)O[C@@H]1C(OC)=C[C@]23CCCN2CCc2cc4c(cc2[C@H]13)OCO4`, the Potency is 22.4 nM (active).

For the molecule `CN1c2cc(O)c(N=NC(N)=O)cc2CC1S(=O)(=O)O` (stereo not given), the “activity, negative = inhibition” value was -4.45%.

Regarding `Nc1ccc(S(=O)(=O)Nc2ncccn2)cc1`, the “activity, negative = inhibition” value was 4.3% [at 12.8 µM].

As for `Nc1ccn([C@@H]2O[C@H](CO)[C@H](O)C2(F)F)c(=O)n1`, the Potency is 282 nM (active).

For `CC[C@H]1CN2CCc3cc(OC)c(OC)cc3[C@H]2C[C@@H]1C[C@@H]1NCCc2cc(OC)c(OC)cc21`, the Potency is 316 nM (active).

For the molecule `C[C@H]1C[C@@H]2[C@@H]([C@@H](O)C[C@@]3(C)[C@H]2CC[C@]3(O)C(=O)CO)[C@@]2(C)C=CC(=O)C=C12`, the “activity, negative = inhibition” value was 4.95% [at 12.8 µM].

As for `CC1(C)O[C@@H]2C[C@@H]3[C@H]4C[C@@H](F)C5=CC(=O)C=C[C@]5(C)[C@@]4(F)[C@@H](O)C[C@]3(C)[C@]2(C(=O)CO)O1`, the “activity, negative = inhibition” value was 10.2%.

In the case of `COc1cc(C(=O)NS(=O)(=O)c2ccccc2C)ccc1Cc1cn(C)c2ccc(NC(=O)OC3CCCC3)cc12`, the “activity, negative = inhibition” value is -6.72%.

Regarding `CC=CC1=C(C(=O)O)N2C(=O)[C@H](NC(=O)[C@H](N)c3ccc(O)cc3)[C@@H]2SC1`, the “activity, negative = inhibition” value is -2.78%.

As for `CCC1=C[C@@H]2CN(C1)Cc1c([nH]c3ccccc13)[C@@](C(=O)OC)(c1cc3c(cc1OC)N(C)[C@@H]1[C@@](O)(C(=O)OC)[C@H](OC(C)=O)[C@]4(CC)C=CCN5CC[C@]31[C@@H]54)C2`, the Potency was 2510 nM (active).

For the molecule `O=c1[nH]c(=O)n(C2CCCO2)cc1F` (stereo not given), the “activity, negative = inhibition” value is 1.58%.
